Test results from PubChem BioAssay (Tox21).
Records with an inconclusive call do not appear. The source made the active and inactive calls. Unless noted, calls follow the shape of the dose curve; as a rule, active = well fitted curve in the direction sought with a large enough effect in the repeat runs; inconclusive = weak or mixed curves; inactive = no such curve, though single readings can be large; an effect the other way counts as inactive or inconclusive.

Assays:
[1] = qHTS assay to identify small molecule antagonists of the estrogen receptor alpha (ER-alpha) signaling pathway using the BG1 cell line in the presence of 0.1 nM 17-beta-estradiol - cell viability counter screen (AID 1259241); also: nearly all actives have a fitted effect of over 40% in size
How it was run: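 Viability in VM7Luc4E2 cells after 22 hr compound exposure under 0.1 nM 17beta-estradiol stimulation, by CellTiter-Fluor.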

[2] = qHTS assay to identify small molecule antagonists of the androgen receptor (AR) signaling pathway using the MDA cell line in the presence of 0.5 nM R1881 - cell viability counter screen (AID 1259242); also: nearly all actives have a fitted effect of over 45% in size
How it was run: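 qHTS format. MDA-kb2 (MMTV-luc, AR/GR responsive) + cpd + 0.5 nM R1881 final, 16 hr 37C/0% CO2 → CellTiter-Fluor 30 min → fluorescence intensity.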

[3] = target: Estrogen receptor (Homo sapiens) (UniProt P03372); assay: qHTS assay to identify small molecule antagonists of the estrogen receptor alpha (ER-alpha) signaling pathway using the BG1 cell line in the presence of 0.1 nM 17-beta-estradiol (AID 1259244); also: nearly all actives have a fitted effect of over 50% in size
How it was run: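 Reporter is a stably transfected luciferase under four estrogen responsive elements in VM7Luc4E2 cells expressing native full-length ER-alpha; inhibition of 0.1 nM (final) 17beta-estradiol-driven signal over 22 h is read by luminescence.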

[4] = qHTS assay to identify small molecule HDAC inhibitors - cell viability counter screen (AID 1259365); also: series mostly up to about 92 µM; nearly all actives have a fitted effect of over 50% in size
How it was run: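 Cytotoxicity was gauged in wild-type HCT-116 cells after a brief 2hr treatment with DMSO-dissolved compounds at 37C and 5% CO2, using CellTiter-Glo luminescence developed for 30min at room temperature.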

[5] = qHTS assay to identify small molecule agonists of the sonic hedgehog signaling (Shh) pathway - cell viability counter screen (AID 1259366); also: nearly all actives have a fitted effect of over 50% in size
How it was run: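 Stable Gli1-Luc NIH/3T3 clone, 2,000 cells/well. Compound exposure 24hr at 37C. Read-out: CellTiter-Fluor fluorescence.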

[6] = qHTS assay to identify small molecule antagonists of the sonic hedgehog signaling (Shh) pathway - cell viability counter screen (AID 1259367); also: nearly all actives have a fitted effect of over 55% in size
How it was run: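 CellTiter-Fluor signal in conditioned medium-stimulated 3T3 Gli1-Luc cells, 23 hr compound exposure, 37C.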

[7] = qHTS assay to identify small molecule agonists of the sonic hedgehog signaling (Shh) pathway (AID 1259368; calls by dose curve;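 also: NIH/3T3-derived 3T3Gli1-Luc cells carrying a stable Gli1-driven firefly luciferase reporter; series mostly up to about 92 µM; nearly all actives have a fitted effect of over 15% in size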)
How it was run: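 Quantitative high-throughput format using a Gli1-driven firefly luciferase reporter line derived from NIH/3T3 cells. After a 24 hr compound treatment at 37 C and 5% CO2, luminescence reported Gli1 response element activity.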

[8] = qHTS assay to identify small molecule agonists of the androgen receptor (AR) signaling pathway in the presence of an antagonist - cell viability counter screen (AID 1259379);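 also: MDA-kb2 human breast cancer cells carrying an MMTV luciferase reporter; series mostly up to about 92 µM; nearly all actives have a fitted effect of over 25% in size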
How it was run: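 Nilutamide-containing (3.0uM final) MDA-kb2 cultures, 3,000 cells/well, were treated with compounds across 15 concentrations. After 16 hr at 37C with no CO2, cell viability was determined by CellTiter-Fluor fluorescence in the luciferase assay wells.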

[9] = qHTS assay to identify small molecule agonists of the estrogen receptor beta (ER-beta) signaling pathway - cell viability counter screen (AID 1259380); also: nearly all actives have a fitted effect of over 30% in size
How it was run: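 Steps: plate ER-beta-UAS-bla HEK293T cells, rest 6 hr; add compounds in DMSO; incubate 16 hr at 37C, 5% CO2; add FRET substrate 2 hr; add CellTiter-Glo, wait 30 min at room temperature; read luminescence.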

[10] = qHTS assay to identify small molecule antagonists of the estrogen receptor beta (ER-beta) signaling pathway - cell viability counter screen (AID 1259382);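 also: HEK293T cells carrying ER-beta-UAS-bla reporter stimulated with estradiol; series mostly up to about 92 µM; nearly all actives have a fitted effect of over 55% in size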
How it was run: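 Viability is scored by CellTiter-Glo luminescence (30 min, room temperature) in ER-beta-UAS-bla HEK293T wells already read for reporter fluorescence. Compound exposure lasts 16 hr at 37C alongside 1nM 17-beta-estradiol in charcoal-stripped serum medium.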

[11] = target: Estrogen receptor (Homo sapiens) (UniProt P03372); assay: qHTS assay to identify small molecule agonists of the estrogen receptor alpha (ER-alpha) signaling pathway in the presence of an antagonist (AID 1259383; calls by dose curve; also: top concentration of the series differs between compounds; nearly all actives have a fitted effect of over 15% in size)
How it was run: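 Readout was ERE-driven luciferase luminescence in VM7Luc4E2 cells, which express full-length ER-alpha endogenously. Compounds were tested at 15 concentrations for 22hr alongside 10.0nM ICI-182,780 (final concentration).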

[12] = qHTS assay to identify small molecule agonists or antagonists of the thyroid stimulating hormone receptor (TSHR) signaling pathway - wild type cell line counter screen (AID 1259384; calls by dose curve)
How it was run: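 Counter screen in untransfected Hek293: compounds (15-point titration, triplicate) plus phosphodiesterase inhibitor Ro20-1724 added after 18 h plating; 30 min RT. Intracellular cAMP via competitive d2/cryptate immunoassay, 1 h incubation.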

[13] = target: Thyrotropin receptor (Homo sapiens) (UniProt P16473); assay: qHTS assay to identify small molecule antagonists of the thyroid stimulating hormone receptor (TSHR) signaling pathway (AID 1259385; calls by dose curve; also: nearly all actives have a fitted effect of over 20% in size)
How it was run: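 Antagonist mode: compound-treated TSHR-expressing HEK293 cells were stimulated with 1.5 ng/mL TSH (final) in presence of Ro20-1724 for 30 min at RT. HTRF cAMP detection after 1 h; each compound tested at 15 concentrations, triplicate.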

[14] = qHTS assay to identify small molecule agonists of the estrogen receptor alpha (ER-alpha) signaling pathway in the presence of an antagonist - cell viability counter screen (AID 1259386);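 also: series mostly up to about 92 µM; cells exposed to compounds for 22 h at 37 °C before the viability read; nearly all actives have a fitted effect of over 30% in size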
How it was run: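 In this counter screen, compound effects on VM7Luc4E2 viability were tested in the presence of the antagonist ICI-182,780 at 10.0nM final. Compounds were dosed at 15 concentrations, exposure lasted 22hr, and the CellTiter-Fluor signal was read.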

[15] = qHTS assay to identify small molecule HDAC inhibitors (AID 1259364);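 also: wild-type HCT-116 cells with endogenous class I/II HDAC activity; top concentration of the series differs between compounds; nearly all actives have a fitted effect of over 45% in size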
How it was run: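 Quantitative high-throughput format: overnight-seeded HCT-116 cells got compounds for 2 hr at 37C; HDAC-Glo I/II reagent added, 30 min RT, luminescence measured.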

[16] = qHTS assay to identify small molecule phospholipidosis (PLD) inducers (AID 1259344; active = well fitted curve in the direction sought with a large enough effect; an effect the other way counts as inactive or inconclusive)
How it was run: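 Accumulated phospholipid, stained red by LipidTOX during 24 h compound treatment of HepG2 cells at 37 C, is quantified from images as pit number and intensity, normalised per cell using Hoechst-stained nuclei.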

[17] = target: Estrogen receptor beta (Homo sapiens) (UniProt Q92731); assay: qHTS assay to identify small molecule agonists of the estrogen receptor beta (ER-beta) signaling pathway (AID 1259377; active = well fitted activation curve with a large enough effect in the signal ratio in the repeat runs, not every such curve was filed as active; the % refers to the signal ratio)
How it was run: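 Measured by fluorescence intensity from a B/G FRET beta-lactamase substrate (2 h, room temperature) in ER-beta-UAS-bla HEK293T cells treated with DMSO-dissolved compounds for 16 hr at 37C and 5% CO2.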

[18] = target: Estrogen receptor beta (Homo sapiens) (UniProt Q92731); assay: qHTS assay to identify small molecule antagonists of the estrogen receptor beta (ER-beta) signaling pathway (AID 1259378; active = well fitted inhibition curve with a large enough effect in the signal ratio in the repeat runs, not every such curve was filed as active; the % refers to the signal ratio)
How it was run: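 Antagonist mode: compounds added to beta-lactamase reporter HEK293T ER-beta-UAS cells stimulated with E2 (1nM final), 16 hr at 37C. LiveBLAzer B/G FRET substrate, 2 hours room temperature, fluorescence read-out.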

[19] = qHTS assay to identify small molecule antagonists of the sonic hedgehog signaling (Shh) pathway (AID 1259369; calls by dose curve; also: nearly all actives have a fitted effect of over 45% in size)
How it was run: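 Stable Gli1-Luc reporter NIH/3T3 clone; quantitative HTS in stimulated mode with conditioned medium. Luminescence measured after 24hr compound treatment at 37 C.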

Measured: Potency

Chain of Estrogen receptor (Homo sapiens) (P03372 whole entry, looked up): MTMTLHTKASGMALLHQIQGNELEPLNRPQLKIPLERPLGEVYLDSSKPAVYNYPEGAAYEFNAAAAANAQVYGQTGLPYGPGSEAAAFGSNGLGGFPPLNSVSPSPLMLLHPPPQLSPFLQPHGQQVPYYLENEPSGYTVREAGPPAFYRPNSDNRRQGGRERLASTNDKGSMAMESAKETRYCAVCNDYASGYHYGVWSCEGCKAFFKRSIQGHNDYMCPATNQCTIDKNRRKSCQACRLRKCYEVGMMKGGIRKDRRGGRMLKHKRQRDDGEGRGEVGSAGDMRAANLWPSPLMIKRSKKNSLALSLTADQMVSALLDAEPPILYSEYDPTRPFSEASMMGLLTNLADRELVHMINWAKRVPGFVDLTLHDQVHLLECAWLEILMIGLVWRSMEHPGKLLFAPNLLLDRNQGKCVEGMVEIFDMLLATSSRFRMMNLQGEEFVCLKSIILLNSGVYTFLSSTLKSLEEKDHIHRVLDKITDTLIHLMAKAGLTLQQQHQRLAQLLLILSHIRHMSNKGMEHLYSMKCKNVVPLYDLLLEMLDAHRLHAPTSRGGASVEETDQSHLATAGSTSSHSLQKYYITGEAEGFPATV
Chain of Estrogen receptor beta (Homo sapiens) (Q92731 whole entry, looked up): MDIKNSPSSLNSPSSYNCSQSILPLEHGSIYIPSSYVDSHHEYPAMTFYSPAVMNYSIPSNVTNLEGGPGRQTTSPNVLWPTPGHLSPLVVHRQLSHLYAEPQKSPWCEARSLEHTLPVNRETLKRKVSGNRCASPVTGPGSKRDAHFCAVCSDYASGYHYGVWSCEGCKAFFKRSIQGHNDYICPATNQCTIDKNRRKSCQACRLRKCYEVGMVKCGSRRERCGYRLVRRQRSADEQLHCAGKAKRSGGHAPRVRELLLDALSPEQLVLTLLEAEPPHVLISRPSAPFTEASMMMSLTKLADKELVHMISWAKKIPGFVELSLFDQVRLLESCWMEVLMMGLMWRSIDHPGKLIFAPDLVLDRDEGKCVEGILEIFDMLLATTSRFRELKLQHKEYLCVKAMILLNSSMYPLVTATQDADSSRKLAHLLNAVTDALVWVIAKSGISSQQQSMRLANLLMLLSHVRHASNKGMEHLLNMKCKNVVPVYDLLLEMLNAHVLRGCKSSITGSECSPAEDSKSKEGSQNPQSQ
Chain of Thyrotropin receptor (Homo sapiens) (P16473 whole entry, looked up): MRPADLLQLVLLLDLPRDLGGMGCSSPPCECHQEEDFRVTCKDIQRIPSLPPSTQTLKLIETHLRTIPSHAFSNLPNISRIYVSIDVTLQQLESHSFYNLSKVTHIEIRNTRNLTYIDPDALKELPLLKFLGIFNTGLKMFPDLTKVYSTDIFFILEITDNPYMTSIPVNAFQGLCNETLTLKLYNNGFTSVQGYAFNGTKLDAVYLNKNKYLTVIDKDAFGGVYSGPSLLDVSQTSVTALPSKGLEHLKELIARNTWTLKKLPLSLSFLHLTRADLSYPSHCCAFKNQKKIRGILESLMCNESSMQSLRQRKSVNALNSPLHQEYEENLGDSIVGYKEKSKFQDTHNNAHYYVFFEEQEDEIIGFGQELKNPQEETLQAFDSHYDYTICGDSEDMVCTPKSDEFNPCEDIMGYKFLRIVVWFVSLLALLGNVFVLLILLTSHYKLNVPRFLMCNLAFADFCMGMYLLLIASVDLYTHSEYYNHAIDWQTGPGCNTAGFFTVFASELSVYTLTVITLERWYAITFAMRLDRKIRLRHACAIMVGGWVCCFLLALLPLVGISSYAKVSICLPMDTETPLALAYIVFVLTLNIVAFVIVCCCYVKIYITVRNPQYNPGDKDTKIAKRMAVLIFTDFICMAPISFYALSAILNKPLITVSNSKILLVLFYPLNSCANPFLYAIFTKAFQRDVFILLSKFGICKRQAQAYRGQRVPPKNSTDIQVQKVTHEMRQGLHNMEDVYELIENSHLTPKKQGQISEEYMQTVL

CC(C)NCCCC1(C(N)=O)c2ccccc2-c2ccccc21
not listed: [15] | [16] | [17] | [18] | [19]
inactive: all other assays above

O=C1OC(=O)C2CCCCC12 (centres undefined)
not listed: [12] | [13] | [16] | [17] | [18] | [19]
inactive: all other assays above

CCCC(=O)O[C@]1(C(=O)CO)CC[C@H]2[C@@H]3CCC4=CC(=O)CC[C@]4(C)[C@H]3[C@@H](O)C[C@@]21C
not listed: [3] | [7] | [11] | [15] | [17] | [18] | [19]
inactive: all other assays above

COCCc1ccc(OCC(O)CNC(C)C)cc1 (centres undefined)
not listed: [3] | [11] | [12] | [19]
inactive: all other assays above

Oc1ccc(C2CNCCc3c2cc(O)c(O)c3Cl)cc1 (centres undefined)
not listed: [3] | [5] | [11] | [19]
inactive: all other assays above

CC(C)CNCC(C)C
not listed: [3] | [11] | [16]
inactive: all other assays above

O=C(CCCN1CCC(O)(c2cccc(C(F)(F)F)c2)CC1)c1ccc(F)cc1
inactive: [1] | [2] | [4] | [5] | [6] | [7] | [19] | [8] | [14]

CCCCOCCOCCOCCCC
not listed: [3] | [11] | [12] | [16]
inactive: all other assays above
